# Measured values taken from PubChem BioAssay (NCATS).
# Several values for one entry are separate records, joined by “and”; a condition that tells them apart may be missing. Equal values may be shown once. Results filed as inconclusive are left out. A call without a number means that no potency is given here. A number with no mark means an inactive call. Activity calls are given as the source filed them. Calls come from the whole dose curve; as a rule, active = well fitted curve in the direction sought with a large enough effect; inconclusive = small, poorly fitted or top-dose-only effect, or another doubt; inactive = no such curve, though single readings can be large; an effect the other way counts as inactive or inconclusive.
# Tests used:
# [1] = molecular target: Cellular tumor antigen p53 (Homo sapiens) (UniProt P04637); assay: Primary qHTS for small molecule compounds that upregulate eGFP-tagged delta133p53alpha (in N-terminal) cells. (AID 2060322); conditions: NCI-H358 eGFP-delta133p53alpha fluorescence, 24 h; activation: stronger effect = higher value; note: nearly all actives have a fitted effect of over 75% in size; note: potency is the fitted concentration of half-maximal effect; for activation: series mostly up to about 56 µM
# How it was run: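 NCI-H358 cells pre-induced 24 h with 10 ng/ml doxycycline to express N-terminal eGFP-delta133p53alpha, then dosed 24 h at 37C without doxycycline; fixed, Hoechst-stained, GFP intensity by laser scanning cytometry, normalized to DMSO (0%) and 57.5 uM 5-azacytidine (100%).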
# [2] = molecular target: Aldehyde dehydrogenase, mitochondrial (Homo sapiens) (UniProt P05091); assay: qHTS for Inhibitors of the Aldehyde Dehydrogenase Family (ALDH2) Primary screen (AID 2061308); note: nearly all actives have a fitted effect of over 55% in size
# [3] = molecular target: Retinaldehyde dehydrogenase 3 (Homo sapiens) (UniProt P47895); assay: qHTS for Inhibitors of the Aldehyde Dehydrogenase Family (ALDH1A3) Validation screen (AID 2061312); note: nearly all actives have a fitted effect of over 45% in size; note: potency is the fitted concentration of half-maximal effect
# [4] = molecular target: Retinaldehyde dehydrogenase 3 (Homo sapiens) (UniProt P47895); assay: qHTS for Inhibitors of the Aldehyde Dehydrogenase Family (ALDH1A3) Primary screen (AID 2061315)
# Sequence of Cellular tumor antigen p53 (Homo sapiens) (P04637 whole entry, looked up): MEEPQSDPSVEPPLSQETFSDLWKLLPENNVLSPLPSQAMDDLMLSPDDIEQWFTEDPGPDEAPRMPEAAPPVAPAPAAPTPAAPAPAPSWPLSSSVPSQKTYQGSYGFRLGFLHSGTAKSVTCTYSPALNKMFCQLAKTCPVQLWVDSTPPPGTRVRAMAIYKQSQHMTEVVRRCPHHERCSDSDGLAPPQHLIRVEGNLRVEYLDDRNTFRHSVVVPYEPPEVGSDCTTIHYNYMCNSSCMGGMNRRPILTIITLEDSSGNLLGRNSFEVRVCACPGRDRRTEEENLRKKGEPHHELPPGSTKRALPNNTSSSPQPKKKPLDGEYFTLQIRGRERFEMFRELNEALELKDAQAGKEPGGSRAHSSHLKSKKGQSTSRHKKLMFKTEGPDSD
SMILES,activation [1],Potency [2],Potency [3],Potency [4],Potency [1]
C=CCN1CC[C@]23c4c5ccc(O)c4O[C@H]2[C@@H](O)CC[C@@]3(O)[C@H]1C5,4.33%,inactive,,,
CCOC(=O)c1ccc(-c2ccc(OC(=O)N(C)Cc3cccc(-c4ccncc4)c3)cc2)cc1,-12.9%,inactive,inactive,inactive,
C1=C(c2cnc[nH]2)c2ccsc2CC1,-3.34%,inactive,5.62 µM (active),,
N#Cc1ccccc1-c1cc(-c2ccccn2)cn(-c2ccccc2)c1=O,10.5%,inactive,inactive,inactive,
CN1[C@@H]2CC[C@H]1CC(OC(=O)C1C=Nc3ccccc31)C2 (stereo partly drawn),-7.64%,inactive,inactive,inactive,
CCN1C[C@]2(OC(=O)c3ccccc3NC(C)=O)CC[C@H](OC)[C@@]34[C@@H]2C[C@@H]([C@@H]13)[C@@]1(O)C[C@H](OC)[C@H]2C[C@@H]4[C@]1(O)[C@H]2OC,-6.68%,inactive,inactive,inactive,
COc1cccc(NCC(F)Cn2c3ccc(Br)cc3c3cc(Br)ccc32)c1 (stereo not drawn),8.11%,inactive,inactive,inactive,
COc1cc2c(c(OC)c1OC)-c1ccc(SC)c(=O)cc1[C@@H](NC(C)=O)CC2,8.33%,inactive,,,
COc1ccc2[nH]c(-c3ccccc3)c(CCN(C)C)c2c1,-11%,inactive,inactive,inactive,
N#Cc1ccc([C@H]2CCCC[C@H]2O)cc1C(F)(F)F,11%,inactive,inactive,inactive,
CN1CCCCC1Cn1cc(C(=O)c2cc([N+](=O)[O-])ccc2I)c2ccccc21 (stereo not drawn),23.9%,inactive,inactive,inactive,
Cc1cn(C[C@H](N)C(=O)O)c(=O)n(Cc2cc(-c3ccccc3)sc2C(=O)O)c1=O,8.11%,inactive,inactive,inactive,
O=C(NCCN1CCC2(CC1)C(=O)NCN2c1cccc(F)c1)c1ccc(F)c(F)c1,18.1%,inactive,inactive,inactive,
CCCCCn1cc(C(=O)Cc2ccccc2OC)c2ccccc21,3.34%,inactive,inactive,inactive,
C[C@H]1CN(CC[C@H](O)C2CCCCC2)CC[C@@]1(C)c1cccc(O)c1,-6.21%,inactive,inactive,inactive,
CN(C(=O)Cc1ccccc1)C(CN1CCCC1)c1ccccc1 (stereo not drawn),-0.477%,inactive,inactive,inactive,

SMILES,activation [1],Potency [2],Potency [3],Potency [4],Potency [1]
CC1CCCC(O)CCC/C=C/c2cc(O)cc(O)c2C(=O)O1 (stereo not drawn),28.2%,inactive,,,
NC(=O)c1ncn2c1CN=C(c1ccccc1Br)c1cc(F)ccc1-2,-14.3%,inactive,inactive,inactive,
CC1(C)C(=O)N(c2ccc(C#N)c(C(F)(F)F)c2)C(=S)N1c1ccc(C(N)=O)c(F)c1,1.43%,inactive,inactive,inactive,
C1=C2CCCN[C@H]2[C@@H]2C[C@H]1[C@H]1CCCCN1C2,-9.55%,inactive,inactive,inactive,
N#Cc1cn([C@@H]2O[C@H](CO)[C@H](O)[C@@H]2O)c2ncnc(N)c12,,inactive,inactive,inactive,0.0757 µM (active)
CN(C)CCc1c[nH]c2ccc(CN3CCN(C)S3(=O)=O)cc12,-4.3%,inactive,inactive,inactive,
CCCCN1[C@@H]2CC[C@H]1CC(OC(c1ccc(F)cc1)c1ccc(F)cc1)C2 (stereo partly drawn),2.39%,inactive,inactive,inactive,
CC(=O)N(C)c1cccc(-c2ccnc3c(C(=O)c4cccs4)cnn23)c1,-3.13% and 5.73%,inactive,inactive,inactive,
COC1(C[S@@](=O)c2ccccc2)CCN(CCc2c[nH]c3ccc(F)cc23)CC1,-6.68%,inactive,inactive,inactive,
COc1cc(CCNCc2ccccc2O)c(OC)cc1C#N,-6.21%,inactive,inactive,inactive,
CCOC(=O)c1cncn1C(C)c1ccccc1 (stereo not drawn),10% and 2.86%,inactive,inactive,inactive,
CC[C@@H]1C[C@H]2CC[C@H](O2)[C@H](C)C(=O)O[C@@H](C)C[C@@H]2CC[C@@H](O2)[C@@H](C)C(=O)O[C@H](CC)C[C@H]2CC[C@H](O2)[C@H](C)C(=O)O[C@@H](C)C[C@@H]2CC[C@@H](O2)[C@@H](C)C(=O)O1,,inactive,,,6.3 µM (active)
CCCN1CCO[C@H]2c3cc(O)ccc3OC[C@@H]21,4.46%,inactive,,,
CN(Cc1cccc(-c2ccncc2)c1)C(=O)Oc1ccc(-c2ccc(C(N)=O)cc2)cc1,-8.11%,inactive,inactive,inactive,
Clc1ccc(OCC2=NCCN2)cc1Cl,-0.955%,inactive,inactive,inactive,
